LMP1 NFkB inh: reduces LMP1-driven NF-kappaB luciferase signal. LMP1-induced NF-kappaB luciferase reporter cells, luminescence. inhibition, % at 12.5 µM. 350,000 compounds, 0.69% hits. AID 504558; in the data active = inhibition above about 41%; inconclusive = no clear call, values can overlap the other calls
Wnt bcat act: activators of Wnt/beta-catenin signaling | Wnt/beta-catenin reporter cell assay, activator, plate reader | activation, % at 9.35 µM | AID 743398 | 300,000 compounds, 1.2% hits; in the data active = activation above about 30%, passing the limit was not always enough; inconclusive = no clear call, values can overlap the other calls
MITF act: activators of MITF-driven TRPM1 promoter activity in SK-MEL-5 cells; activation, % at 12.5 µM; SK-MEL-5 TRPM1-promoter luciferase, 24 h; % of positive control, neutral wells = 0; 300,000 compounds, 0.75% hits; AID 588334;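 active = mean activation of at least 80% with every replicate also reaching 80%; inconclusive = mean reaches 80% but some replicate falls short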
Statin myotox sup: suppression of simvastatin myotoxicity; AID 602340; C2C12 myotubes + simvastatin, ATP luminescence, 48 h; scaled: DMSO 0, geranylgeraniol control 100; 330,000 compounds, 0.78% hits; rescue of ATP level, % at 7.49 µM;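 active = mean ATP rescue above about 67%, or every replicate alone reaching that limit, limit read from the data, passing the limit was not always enough; inconclusive = no clear call, values can overlap the other calls; inactive = mean under the limit and some replicate under it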;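 note: myotubes were challenged with 10 µM simvastatin during compound exposure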
TRPM1 prom inh: reduces MITF-dependent TRPM1 promoter luciferase signal; inhibition, % at 12.5 µM; 330,000 compounds, 0.83% hits; SK-MEL-5 TRPM1 promoter luciferase, 24 h; AID 488899;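 active = mean inhibition across replicates of 60% or more, whatever share of single replicates reaches that level; inconclusive = some that reach 60%, reason not given; inactive = mean inhibition across replicates below 60%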
esBAF inh: SWI/SNF esBAF complex inhibition; reporter increase, % at 12.5 µM; AID 602393; mouse ES cells, Bmi1-luciferase knock-in reporter, 24 h; 100% = twice the neutral-well signal; 350,000 compounds, 2% hits; in the data active = activation above about 40%; inconclusive = no clear call, values can overlap the other calls;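 note: a rise in the Bmi1 reporter signal indicates esBAF inhibition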
Of the large screens only hits and unclear results are named; the others gave an inactive call. An excerpt weighted towards active compounds, which were near 4% of everything screened.

O=C(O)c1ccc(Nc2cc(Cl)c3nonc3c2[N+](=O)[O-])cc1	none
CC(=O)N(C)c1ccc(NC(=O)c2ccco2)cc1	Wnt bcat act 35
Cc1ccc2cc(CCNC(=O)c3ccco3)c(=O)[nH]c2c1C	Wnt bcat act inconclusive, MITF act 104
COc1cccc(C(=O)Nc2nnc(SCC(=O)NC3CC3)s2)c1	none
Cc1ccc(NC(=O)C2CCN(S(=O)(=O)c3c(C)noc3/C=C/c3ccco3)CC2)nc1	TRPM1 prom inh 72
CC(C)(C)c1csc(NC(=O)Cn2c(=O)oc3ccccc32)n1	none (no result: MITF act)
Oc1ccc2ccccc2c1C=Nc1ccc(Cl)cn1	Wnt bcat act 46 (no result: Statin myotox sup, esBAF inh)
Cc1ccc(Sc2cnc3ccccc3n2)cc1	LMP1 NFkB inh 56, MITF act 89, esBAF inh 66 (no result: Wnt bcat act)
N#CC1(c2cccc(Br)c2)C(=O)Nc2ccccc21 (stereo not drawn)	none
O=C(NCCCc1ccccc1)c1ccc(F)cc1	esBAF inh 64 (no result: Wnt bcat act, MITF act)
CN(C)c1ccc(C=C2SC(=S)NC2=O)cc1	esBAF inh 54
COc1ccc(-c2noc(CN(C)C3CCOCC3)n2)cc1	none (no result: Statin myotox sup, esBAF inh)
CCCCN(Cc1ccccc1)c1ncnc2nc[nH]c12	esBAF inh 67.4 (no result: Wnt bcat act, MITF act, TRPM1 prom inh)
C[C@H](CO)N1C[C@H](C)[C@H](CN(C)C(=O)Nc2ccc(C(F)(F)F)cc2)OCCCC[C@H](C)Oc2ccc(NS(=O)(=O)c3cccs3)cc2C1=O	none (no result: LMP1 NFkB inh, Wnt bcat act, MITF act, TRPM1 prom inh)
Cc1ccc(-n2nnnc2CNC(=O)c2ccc([N+](=O)[O-])o2)cc1C	Statin myotox sup 80, TRPM1 prom inh 62
COc1cc(C)ccc1OCCCOc1cc(C)ccc1Cl	Statin myotox sup 156 (no result: Wnt bcat act)
CC(C)Oc1cccc(C(=O)NC2=NCCS2)c1	none (no result: Statin myotox sup, esBAF inh)
Fc1ccc2cc(-c3ccccc3F)ncc2c1	Wnt bcat act inconclusive, esBAF inh 63
C/C(=N/O)c1cccc(N2Cc3ccccc3C2)c1	esBAF inh 62.7
O=C(N=Nc1ccc(NOC(=O)c2ccccc2Br)cc1)c1ccccc1O	none (no result: LMP1 NFkB inh, MITF act, Statin myotox sup, TRPM1 prom inh, esBAF inh)
CCN(CC(=O)NC1CCS(=O)(=O)C1)S(=O)(=O)c1cc([N+](=O)[O-])ccc1C (stereo not drawn)	none
O=c1c2cc(-c3ccccc3)sc2ncn1-n1cccc1	MITF act 85, esBAF inh 72
CCC(=O)N1CCCCN2[C@H](CO)[C@H](c3ccc(-c4cccc(C#N)c4)cc3)[C@H]2C1	none (no result: LMP1 NFkB inh, Wnt bcat act, MITF act, TRPM1 prom inh)
O=C(c1ccc(Cl)cc1Cl)N1CCc2ccccc21	none
Nc1nc(C2CC2)c(Sc2sc(N)nc2C2CC2)s1	Statin myotox sup 69.4 (no result: Wnt bcat act)
NC(=O)C1=C[C@H](c2ccccc2)C[C@H](OCc2ccc(CO)cc2)O1	none
CC(=O)c1sc(-c2ccccc2)cc1NS(=O)(=O)c1ccccc1	none (no result: MITF act, Statin myotox sup, esBAF inh)
COc1ccc(CC(=S)N2CCOCC2)cc1OC	none
CN1CCN(c2ccc(CNC(=O)c3ccco3)cc2)CC1	none (no result: Statin myotox sup, esBAF inh)
CCOC(=O)c1c(NCC2CCCO2)c2ccccc2[nH]c1=O (stereo not drawn)	none (no result: Wnt bcat act, Statin myotox sup, esBAF inh)
CC(=C/c1ccccc1)/C=N/NC(=O)c1cnccn1	none (no result: MITF act)
CCCNC(=O)C(=O)N/N=C/c1ccc(OCc2ccccc2)cc1	none
CC(=O)c1c(C)nc(-c2ccccc2)nc1N	none
CCOC(=O)c1ccc(NC(=O)c2ccco2)cc1	esBAF inh 71.8
CCN1CCN(CCCNC(=O)c2ccc3c(Cl)c4c(nc3c2)CCCC4)CC1	TRPM1 prom inh 91.6
COC(=O)Nc1sc2c(c1C(=O)NCc1ccco1)CCCC2	LMP1 NFkB inh 56 (no result: Wnt bcat act)
CCC(=O)Nc1ccc(Br)cn1	none
O=C(CNS(=O)(=O)c1ccc(Br)s1)N1CCN(c2ncccn2)CC1	Statin myotox sup 149.6 (no result: Wnt bcat act)
C=CCSc1cc(C)nc2c(-c3ccccc3)cnn12	Wnt bcat act 33 (no result: Statin myotox sup, esBAF inh)
COC(=O)CSc1nnc(CNC(=O)c2ccccc2F)n1-c1ccccc1	none (no result: Statin myotox sup, esBAF inh)
CCOc1cc(Br)cc(/C=N/NC(=O)c2cccnc2)c1O	LMP1 NFkB inh 67.8
CCC(=O)Nc1ccc2nc(C3CC3)n(Cc3ccc(C(C)(C)C)cc3)c(=O)c2c1	none
CC1CC(C)(C)Nc2ccc(N=O)cc21 (stereo not drawn)	TRPM1 prom inh 60.8 (no result: Statin myotox sup, esBAF inh)
O=C(NC1CCCC1)c1cc(-c2ccccc2Cl)on1	Wnt bcat act inconclusive
O=C(OC(C(=O)NCc1ccc2c(c1)OCO2)c1ccccc1F)c1ccco1 (stereo not drawn)	Statin myotox sup 84 (no result: Wnt bcat act)
C[C@@H]1CN([C@H](C)CO)C(=O)c2cc(C3=CCCCC3)cnc2O[C@@H]1CN(C)Cc1ccccc1F	Statin myotox sup 115 (no result: LMP1 NFkB inh, Wnt bcat act, MITF act, TRPM1 prom inh)
COc1ccccc1-c1cn(CC[C@@H]2CC[C@@H](NC(=O)Cc3ccccn3)[C@H](CO)O2)nn1	none (no result: LMP1 NFkB inh, Wnt bcat act, MITF act, TRPM1 prom inh)
O=C(/C=C/Nc1nccs1)C(F)(F)Cl	none
COC(=O)c1ccc(NC(=O)c2ccc(NS(=O)(=O)c3cccc4cccnc34)cc2)cc1	none (no result: Wnt bcat act)
CCN(C(=O)Nc1cccc(Cl)c1)c1ccccc1	none
CC(=O)Nc1cccc(NC(=O)c2ccc(C)c([N+](=O)[O-])c2)c1	Wnt bcat act 57.6
O=C(/C=C/c1cccs1)c1cc(Cl)ccc1O	none
CCC(=O)N1C[C@H](C)[C@H](OC)CN(C)C(=O)c2cc(NC(=O)C3CCCCC3)ccc2OC[C@@H]1C	none (no result: LMP1 NFkB inh, Wnt bcat act, MITF act, TRPM1 prom inh)
O=C(c1cc2cc(Cl)ccc2o1)N1CCCC1	none
CN(C)c1ccc(-c2csc(C(C)(O)c3ccccc3)n2)cc1 (stereo not drawn)	esBAF inh 56 (no result: LMP1 NFkB inh, MITF act, TRPM1 prom inh)
Cn1c(CCNC(=O)c2ccco2)nc2cc(NC(=O)c3ccco3)ccc21	Wnt bcat act 39.4, esBAF inh 51.4 (no result: MITF act)
O=C(COC(=O)CNC(=O)c1ccc(Br)o1)Nc1ccc2c(c1)OCCO2	Statin myotox sup 141.2 (no result: Wnt bcat act)
CC(=O)C1=C(O)C(=O)N(CCN2CCOCC2)C1c1ccccc1 (stereo not drawn)	none (no result: Wnt bcat act)
CCOC(=O)/C=C(\C)Nc1cc(C)nn1-c1ccccc1	Statin myotox sup 127.0
CC(C)c1cccc(C(C)C)c1NC(=O)OC1CCCCC1	none (no result: LMP1 NFkB inh, MITF act, Statin myotox sup, TRPM1 prom inh, esBAF inh)
COc1ccc(C2C(C#N)=C(N)Oc3cc(C)n(Cc4ccco4)c(=O)c32)cc1 (stereo not drawn)	none
O=C(COc1ccc(C(=O)c2ccccc2)cc1)NC1CCCCCC1	Wnt bcat act 49 (no result: Statin myotox sup, esBAF inh)
Nc1nc(NCc2c(F)cccc2Cl)nn1-c1ccccc1	Statin myotox sup 101
CCOC(=O)c1ccc(NC(=O)Nc2cccc(C)n2)cc1	none
CC(=O)c1sc(N/N=C/c2cccc([N+](=O)[O-])c2)nc1C	MITF act 105, esBAF inh 60
COC(=O)C(CC(=O)c1ccccc1)CC(=O)c1ccccc1	esBAF inh 53
CC(=O)c1ccc(OCc2cc(C(=O)N(C)C(C)c3ccon3)no2)cc1 (stereo not drawn)	none
CCOC(=O)C1CCN(S(=O)(=O)c2cc(Br)cc3c2N(C(C)=O)C(C)C3)CC1 (stereo not drawn)	Statin myotox sup 88.2
C/C(=N/N=C/c1ccccc1O)c1ccccc1O	Wnt bcat act 44
